Pf growth 96h: Primary qHTS for delayed death inhibitors of the malarial parasite plastid, 96 hour incubation; P. falciparum luciferase reporter growth, 96 h; 6.9% of 320,000 active; Potency, µM (titrated, usually from 28.7 µM), for inactives: at the highest dose activity change, negative = inhibition, actives largely listed as inhibitors; AID 504834, 2011; active means well fitted inhibition curve with a large enough effect; inconclusive means small, poorly fitted or top-dose-only effect, or another doubt; inactive means no such curve, though single readings can be large or run the other way; further: potency means the concentration at half of the fitted maximal effect; on the % scale 0 is the no-effect control and ±100 the full control effect
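Compounds incubated with erythrocytes infected by luciferase-expressing P. falciparum (2% hematocrit, 0.05% parasitemia final) for 96 hours, 37 C in 5% CO2. Growth inhibition scored as decreased luciferase luminescence.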
NS1 inh: qHTS Assay for Inhibitors of Influenza NS1 Protein Function; Potency, µM (titrated, usually from 46.1 µM), for the others: at the top dose activity, positive = more growth; 0.4% of 270,000 active; AID 2326, 2010; further: potency means the concentration at half of the fitted maximal effect; actives are rising curves; nearly all actives have a fitted effect of over 50% in size
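OD600 was taken as the measure of yeast growth restored by compound in an NS1-expressing S. cerevisiae strain. Cells had been washed out of glucose medium and diluted 1:100 into galactose -URA medium, pH 6.0.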
Pf growth 48h: Primary qHTS for delayed death inhibitors of the malarial parasite plastid, 48 hour incubation; 5.9% of 310,000 active; P. falciparum luciferase growth in erythrocytes, 48 h; Potency, µM (top dose mostly 28.7 µM), inactives show at the highest dose activity change, negative = inhibition, actives largely listed as inhibitors; active means well fitted inhibition curve with a large enough effect; inconclusive means small, poorly fitted or top-dose-only effect, or another doubt; inactive means no such curve, though single readings can be large or run the other way; further: potency means the concentration at half of the fitted maximal effect; on the % scale 0 is the no-effect control and ±100 the full control effect
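Read-out is firefly luciferase luminescence from an integrated reporter in P. falciparum, so falling signal marks reduced parasite growth. Infected erythrocytes were at 2% hematocrit and 0.1% parasitemia (final) in Albumax-supplemented RPMI 1640.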
CHX counter: Cycloheximide Counterscreen for Small Molecule Inhibitors of Shiga Toxin; cell reporter, cycloheximide protein synthesis inhibition counterscreen; max response, %; 12% of 300,000 active; in the data active means max response mostly above about 13%, no sharp cut-off; inactive means mostly below about 14%; further: read at 38.3 µM for the half of the compounds with a filed dose; 0% is about no effect
Shiga inhibitor: A qHTS for Small Molecule Inhibitors of Shiga Toxin; Vero cells, Shiga toxin protein synthesis inhibition reporter; inhibition, % at 38.7 µM; 9.2% of 290,000 active; in the data active means inhibition mostly above about 28%, no sharp cut-off; inactive means mostly below about 43%; further: 0% is about no effect
SARS PLP yeast: qHTS of Yeast-based Assay for SARS-CoV PLP; S. cerevisiae expressing SARS-CoV PLpro, growth rescue; Potency, µM (top dose mostly 32.9 µM), for the others: at the top dose activity, positive = growth rescue, usual class: activators; 0.19% of 330,000 active; AID 485353, 2010; further: potency means the concentration at half of the fitted maximal effect; 0% is about no effect; nearly all actives have a fitted effect of over 55% in size
* hit, by the source's call; ? = inconclusive; / = no result shown; + = active, no number; ! = not active in a repeat; [ ] = dose if it differs, or a comment. Most compounds without a hit are left out; they make up all but 21% or so of the library. Unless noted, the call rests on the fitted dose curve.

SMILES	Pf growth 96h	NS1 inh	Pf growth 48h	CHX counter	Shiga inhibitor	SARS PLP yeast
COC(=O)C1=C(C)NC(C)=C(C(=O)OCCCN2CCC(c3ccccc3)(c3ccccc3)CC2)C1c1cccc([N+](=O)[O-])c1 (stereo not drawn)	15.1µM*	/	1.51µM*	/	/	/
Cc1ccc(NC(=O)C(C)SCc2ccccc2)cc1 (stereo not drawn)	?	-7.1%	17.1%	30.4*	82.1*	-1.4%
CCN(CC)c1ccc(NC(=O)c2ccc(=O)[nH]c2)cc1S(=O)(=O)Nc1ccccc1OC	6.57µM*	/	10.4µM*	0.5	20.1	-2.4%
O=C(CSCc1cccc(Cl)c1)N/N=C/c1ccc(OCC(=O)N2CCCCC2)cc1	6.9%	-21.9%	-5.9%	13.0*	-2.8	-0.7%
Cc1ccc(NC(=O)c2cc(S(=O)(=O)N3CCCC3)cn2C)cc1C	46.5%	2.4%	?	-1.1	-2.2	1.5%
Cc1cc(CNC(=O)COc2ccc(F)cc2Cl)cc(C)c1O	-14.2%	13.1%	-20.3%	18.9	-4.7	-0.4%
O=C(CCl)c1ccc2[nH]c(=O)oc2c1	?	2.6%	?	-3.1	-4.7	-0.5%
COc1ccc(N2CCN(C(=O)c3ccc(NS(=O)(=O)c4cccc(F)c4)cc3)CC2)cc1	?	-34.1%	-22.0%	11.1*	12.5	-0.8%
COc1ccc(OC(=O)COc2ccc(C)cc2)cc1	25.4%	-10.2%	8.1%	-5.9	-8.7	-2.0%
Cc1noc(C)c1CN(C(=S)NC1CC2CCC1C2)c1ccccc1 (stereo not drawn)	-29.2%	/	11.7µM*	1.8	37.2	-11.0%
CC(C)(C)c1ccc(-c2nc(N)nc(N)n2)cc1	123.6%	-9.0%	114.6%	33.2*	25.8	-0.7%
CCCS(=O)(=O)NCCc1csc(-c2cccnc2)n1	/	-0.6%	/	/	/	/
COc1cc2ccccc2cc1C(=O)Nc1ccc(C)cc1	-17.0%	-80.9%	?	25.8*	74.9	-9.5%
COc1ccc(C(C)(C)C)cc1NC(=O)C1CC(=O)N(C2CCCC2)C1 (stereo not drawn)	/	/	/	/	/	-2.3%
COc1cc(O)oc1C=Nc1ccc(Cl)cc1	167.5%	-13.5%	38.0%	14.9	19.5	-0.8%
COc1ccc(OC)c(NC(=O)CN2C(=O)C3(OCCCO3)c3ccccc32)c1	5.22µM*	1.1%	-27.4%	-3.9	11.1	-7.3%
CCCCOc1ccc(C(=O)N2CCN(c3ncccn3)CC2)cc1	?	-5.5%	?	6.7	/	-2.9%
O=C(CNC(=O)c1ccc2c(c1)OCCO2)N/N=C/c1cccc(Br)c1	?	/	52.8%	-0.8	-3.1	2.0%
O=C(COc1ccc(Cl)cc1)Nc1cccc(-c2ccc(N3CCOCC3)nn2)c1	-8.8%	/	5.4%	/	/	-1.3%
CCOc1ccc(S(=O)(=O)Nc2nc3ccccc3nc2N2CCN(C)CC2)cc1	3.7µM*	-62.3%	7.4%	7.0	-5.5	8.1%
O=C(CCS(=O)(=O)c1ccc(F)cc1)Nc1nc(-c2ccccn2)cs1	?	-11.7%	?	7.7	-5.1	7.7%
COc1ccc(CNC(=O)CN2C(=O)COc3ccc(S(=O)(=O)N4CCOCC4)cc32)cc1	?	0.4%	-11.2%	13.7	-2.8	4.2%
Cc1cc(C)cc(NC(=O)CSc2nc3ccccc3nc2N2CCCCC2)c1	9.28µM*	12.2%	?	-4.1	17.2	2.6%
O=C(NCCc1c[nH]c2ccccc12)c1ccc([N+](=O)[O-])cc1	13.3%	-4.4%	18.1%	38.0*	79.8*	-0.7%
CCN(CC)c1ccc(NC(=O)c2cncc(Br)c2)cc1	4.8%	-9.5%	-9.6%	42.8*	59.8*	1.9%
SMILES	Pf growth 96h	NS1 inh	Pf growth 48h	CHX counter	Shiga inhibitor	SARS PLP yeast
COC(=O)c1cccc(NS(=O)(=O)c2ccc(OC)c(C(=O)N3CCOCC3)c2)c1C	-0.3%	7.6%	9.2%	-3.4	-2.9	5.6%
CCc1noc(C)c1C(=O)Nc1ccc(F)c(F)c1	-1.0%	/	20.7%	/	/	-3.1%
CCNC(=O)c1ccccc1SCC(=O)Nc1ccc(F)cc1	102.7%	/	72.2%	-11.9	-11.1	-4.0%
O=C(Nc1ccc(Br)cn1)c1cccc(S(=O)(=O)N2CCCC2)c1	/	/	/	/	/	0.3%
COc1ccccc1CNC(=O)CN1C(=O)NC(c2ccccc2)(c2ccc(C)c(C)c2)C1=O (stereo not drawn)	9.28µM*	/	9.28µM*	/	/	1.2%
CC(C)C(=O)NCCc1c[nH]c2ccccc12	?	20.9%	19.4%	5.5	2.3	12.5%
CCOc1ccccc1NC(=O)C(OC(=O)C1CC1)c1ccccc1 (stereo not drawn)	-11.7%	-66.1%	?	0.4	-0.7	1.2%
CCN(CC)CCCN=C1N[C@@H](c2ccccc2)C(C(=O)OC)=C(C)N1CC	1.69µM*!	-15.6%	?	0.8	-8.0	4.1%
COc1ccc2oc(C(=O)Nc3ccc(S(=O)(=O)N(C)C4CCN(C)CC4)cc3)c(C)c2c1	?	1.5%	5.86µM*	-8.5	-24.6	-1.2%
COC(=O)c1ccc(N=NNc2cccc(Br)c2)cc1	?	3.3%	244.2%	63.4*	74.3*	-9.9%
COc1ccc(C2C(C(=O)c3sc(C)nc3C)=C(O)C(=O)N2CCCn2ccnc2)cc1 (stereo not drawn)	/	2.2%	/	/	/	/
CCCCCCCC/C=C\CCCCCCCC(=O)OC[C@@H](COP(O)(O)=S)OC	/	/	/	5.5	-1.4	/
Cc1ccc(CN(C)C(=O)c2c(C)nn(-c3ccccc3)c2C)cc1	-22.0%	-4.3%	-14.3%	-9.3	1.6	-0.7%
Cc1ccc(CC(=O)Nc2nccs2)cc1	1.5%	-1.5%	38.0%	8.7	18.6	-1.9%
Cc1ccc(O)c(Cn2nnc3ccccc32)c1	?	/	10.4µM*	/	/	-6.8%
COc1ccccc1CCN1CCCC(CN(C)CC(C)(C)CO)C1 (stereo not drawn)	11.7µM*	-6.3%	2.0%	-2.6	/	-2.6%
COC(=O)c1cc(NC(=O)c2cc(-c3ccc(Cl)cc3)oc2C(F)(F)F)ccc1N1CCOCC1	?	?	11.7µM*	0.5	2.9	-5.4%
O=C(CSc1nc(-c2ccc(F)cc2)cc(C(F)(F)F)n1)NCc1ccco1	2.08µM*	-16.1%	-14.1%	-0.7	7.2	-11.1%
COc1ccc(S(=O)(=O)N2CCc3ccccc32)cc1C(=O)Nc1ccc(NC(C)=O)cc1	/	/	/	/	/	-0.9%
COC(=O)[C@@]1(Cc2ccc(F)cc2)[C@@H]2[C@@H](CC(=O)[C@H]2CC(=O)C(=O)N(C)C)CN1C(=O)c1ccccc1	9.28µM*	-27.8%	-23.4%	-3.9	-2.6	-5.5%
O=C(Nc1ccc(N2CCOCC2)cc1N1CCOCC1)c1ccc(Cl)cc1	?	-5.3%	25.0%	1.4	-10.8	-5.7%
O=C(NCCc1cnc[nH]1)c1ccc(-c2ccccc2)cc1	35.6%	-0.8%	29.8%	29.9*	55.4*	0.8%
O=S(=O)(c1ccc2ccccc2c1)N(CC1CO1)c1ccccc1 (stereo not drawn)	14.0%	-10.2%	-1.3%	1.0	-2.7	0.2%
CC(CCc1ccccc1)NC(=O)CC(C)c1ccccc1 (stereo not drawn)	?	1.9%	2.2%	-1.7	-3.3	-0.5%
Cc1ccc(S(=O)(=O)N2CCCCC2)cc1NC(=O)COC(=O)c1ccc(O)cc1	0.233µM*	/	?	-1.2	-9.8	-0.4%
Cc1cc(C(=O)Nc2sc3c(c2C#N)CCCC3)no1	-4.1%	-49.1%	295.2%	37.0*	51.6*	-45.8%
